# VCAM1 TNFa inh = reduces TNF alpha induced VCAM1 expression in HUVEC; HUVEC TNFa-induced VCAM-1 immunofluorescence, high-content imaging; inhibition, % at 2 µM; actives 0.48% (n = 95,000);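 active = inhibition above the batch mean plus 3 SD, with images confirmed as a hit by eye, cut at about 37% in these data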;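 note: 0% = TNF-stimulated DMSO wells and 100% = unstimulated control wells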
# HUVEC tox TNFa = HUVEC cytotoxicity counter-screen, TNF alpha stimulated | HUVEC TNFalpha-stimulated, Hoechst cell count, imaging | cell count reduction, % at 2 µM | actives 0.17% (n = 93,000) | AID 848;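 active = cell count reduction exceeding the screen mean by over 5 SD, scaled to untreated wells per plate, cut at about 78% in these data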;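 note: cells counted after 24 h of TNF alpha exposure following the 1 h pretreatment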
# NFkB transloc pot = enhances IL-1B driven NFkB nuclear translocation | HUVEC IL-1B NFkB p65 nuclear translocation imaging | activation, % at 2 µM | actives 0.3% (n = 94,000) | AID 819;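 active = activation above 40%, about the mean plus 3 SD, also judged a hit on visual image review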;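 note: percent activation is computed from the nuclear over cytoplasmic p65 intensity ratio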
# E-sel TNF inh = blocks E-selectin expression induced by TNF alpha; HUVEC TNFa-induced E-selectin immunofluorescence, high content; inhibition, % at 2 µM; actives 0.71% (n = 120,000); AID 1246;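 active = inhibition above the batch mean plus 3 SD, and confirmed as a hit on visual image review, cut at about 43% in these data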;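 note: 0% = TNF-stimulated DMSO wells and 100% = unstimulated control wells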
# IL1B cytotox = toxic to HUVEC cells under IL-1B stimulation; HUVEC cell count loss, Hoechst imaging, IL-1B stimulated; cell count reduction, % at 2 µM; actives 0.41% (n = 94,000);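 active = cell count reduction more than 3 SD above the screen-wide mean, cut at about 70% in these data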;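 note: normalized per plate to untreated control cells as the no-loss baseline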
# IL1B NFkB inh = blocks IL-1B driven NFkB nuclear translocation in HUVEC cells. AID 796. inhibition, % at 2 µM. HUVEC IL-1B NFkB p65 nuclear translocation imaging. actives 0.43% (n = 94,000);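 active = inhibition above about 30% together with a positive call from visual inspection of the well image, limit read from the data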;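 note: nuclear over cytoplasmic p65 intensity ratio measured by imaging; 0% = IL-1B stimulated DMSO wells and 100% = unstimulated DMSO wells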
# * = called active by the depositor; / = no result shown. Sampled rows, rich in hits. Any-hit rate of the full collection: about 1.6%.
SMILES,VCAM1 TNFa inh,HUVEC tox TNFa,NFkB transloc pot,E-sel TNF inh,IL1B cytotox,IL1B NFkB inh
CCOc1ccc(N(CC(=O)Nc2cccc(Cl)c2)S(=O)(=O)c2c(C)noc2C)cc1,-8.2,-10.4,-9.1,/,-29.5,9.1
COc1cccc(CNC(=O)C2CCCN(S(=O)(=O)c3c(C)n[nH]c3C)C2)c1 (centres undefined),-18.1,78.9*,8.1,/,-15.5,-8.1
CC1=NN(c2ccccc2)C(=O)C1(C)C,7.3,0.0,-50.3,9.7,-0.6,50.3*
CCOC(=O)c1[nH]c2ccccc2c1NC(=O)c1ccc(S(=O)(=O)N2CCCCC2)cc1,/,/,/,-16.5,/,/
O=C(Nc1ccccc1)N1CCOCC1,-5.8,-5.2,-12.7,-27.8,-14.9,12.7
COC(=O)CN1C2=NCCCN2c2ccccc21,/,/,/,-25.7,/,/
O=C(Nc1ccc2oc(-c3cccnc3)nc2c1)c1ccc([N+](=O)[O-])o1,/,/,/,96.9*,/,/
Cc1cc(C(=O)N2CCCC(C(=O)c3cccc(C(F)(F)F)c3)C2)nc(C)n1 (centres undefined),/,/,/,-19.8,/,/
CCOc1cc(N2CCOCC2)c(OCC)cc1NC(=O)Cc1ccccc1OC,22.0,-4.3,3.0,/,17.9,-3.0
C/C(=N\Nc1nc2c(s1)CCCC2)c1ccccc1,61.6*,13.4,26.1,26.1,-14.4,-26.1
O=C(Cn1cc(C(=O)C2CC2)c2ccccc21)NCc1ccccc1,4.5,-8.6,19.2,-2.4,-31.4,-19.2
CC(C)Sc1nc2ccccc2[nH]1,/,/,/,-14.9,/,/
COC(=O)c1sc2nc(C)nc(SCC(=O)N3CCC(C(=O)O)CC3)c2c1C,/,/,/,-15.7,/,/
COc1ccc2sc3c(=O)[nH]c4ccccc4c3c2c1,28.6,12.8,43.4*,-43.3,-39.5,-43.4
O=C(NCc1cccnc1)C(=O)N/N=C/c1ccc([N+](=O)[O-])cc1,/,/,/,-11.8,/,/
CCOc1ccc(CNC(=O)C2CCCN(S(C)(=O)=O)C2)cc1OC (centres undefined),/,/,7.9,-13.0,-14.3,-7.9
C=CCn1c(SCC(=O)NC)nc2sc3c(c2c1=O)CCC3,8.8,-11.4,-5.1,80.4*,8.3,5.1
CC(C)C(NS(=O)(=O)c1cccs1)C(=O)NCCN1CCN(c2ccccc2)CC1 (centres undefined),-5.7,-6.3,-33.4,17.5,3.5,33.4*
Cc1cccc2cc(C#N)c(SCC(=O)N3CC(=O)Nc4ccccc43)nc12,94.3*,60.3,-9.2,33.3,28.7,9.2
C=CCc1c(C)nc2ccc(C(=O)OCC)cc2c1Cl,/,/,/,11.8,/,/
O=C(NC(NC1CCS(=O)(=O)C1)C(=O)c1cccs1)c1ccccc1 (centres undefined),94.5*,-6.8,11.6,-6.7,-200.0,-11.6
CCC(=O)NCc1nc2ccccc2n1Cc1ccccc1F,-3.2,-4.2,8.6,65.3*,23.3,-8.6
O=C(Nc1ccc2oc(-c3cccnc3)nc2c1)c1ccco1,16.9,5.1,9.9,6.6,-7.6,-9.9
COC(=O)c1ccc2c(c1)C(C)(C)C(/C=C/c1ccc(O)cc1)=[N+]2C,23.5,3.1,-33.8,/,-5.8,33.8*
CCOC(=O)C1=C(c2ccccc2)NC(=O)NC1c1ccc(O)c(OCC)c1 (centres undefined),/,/,/,-2.9,/,/
SMILES,VCAM1 TNFa inh,HUVEC tox TNFa,NFkB transloc pot,E-sel TNF inh,IL1B cytotox,IL1B NFkB inh
CCOC(=O)N1CCC(NC(=O)c2cc(C(=O)Nc3ccc(OCC)cc3)ccc2CO)CC1,8.9,-17.8,8.4,/,-6.4,-8.4
COc1ccc2nc(NC(=O)CSC3=NCCS3)sc2c1,-5.9,17.3,-5.0,100.0*,6.7,5.0
CCCCN1C(=O)C2C3C=CC(C2C1=O)C1C2C(=O)N(CCCC)C(=O)C2C31 (centres undefined),/,/,/,71.8*,/,/
O=C(COc1ccc(Cl)cc1)N1CCN(C(=O)c2cccs2)CC1,/,/,/,5.8,/,/
COC(=O)Nc1nnc(CCc2ccccc2)s1,1.3,10.8,15.0,6.2,2.8,-15.0
COC(=O)c1ccc2c(c1)C(C)(C)C(/C=C/c1ccc(OC)c(OC)c1OC)=[N+]2C,7.4,-5.2,-36.6,6.0,-2.2,36.6*
CCOC(=O)c1nnn(-c2nonc2N)c1-c1ccccc1,7.6,-25.6,42.3*,1.7,1.1,-42.3
Cc1ccc(C2=Nc3cccnc3C(c3ccccc3)=NN2)cc1,/,/,/,10.4,/,/
O=C(CCCCn1c(=O)[nH]c2ccsc2c1=O)NCc1ccc2c(c1)OCO2,-4.3,48.3,-64.0,/,33.3,64.0*
C=CCN1C(=O)C2C(C(=O)NC3CCCCC3)C3C=CC2(O3)C1C(=O)NC1CCCC1 (centres undefined),-20.6,0.4,-99.5,11.6,89.6*,99.5*
COc1ccc(-c2csc3ncn(CC(=O)N4CCOCC4)c(=O)c23)cc1,/,/,/,-31.3,/,/
Cn1nc(C(=O)OCC(=O)N2CCc3ccccc32)c2ccccc2c1=O,77.0*,88.0*,-2.5,/,13.4,2.5
CC(=O)O/N=C1\C(=O)N(Cc2ccc(C)cc2)c2ccccc21,/,/,/,4.0,/,/
CCOC(=O)c1cc(=O)n(Cc2ccccc2C)c2ccccc12,85.7*,-45.6,17.0,-5.2,-21.8,-17.0
Cc1cc(C)n(-c2nc(-c3cccc(Cl)c3)cs2)n1,89.9*,85.9*,19.9,/,14.8,-19.9
COC(=O)c1ccc(CSc2nnc3ccccn23)o1,8.1,-20.3,152.0*,49.8,-2.8,-152.0
Cc1ccc(Oc2ccc(-c3nc(N)nc(N)n3)cc2)cc1,-1.6,2.2,-97.4,-8.6,86.0*,97.4*
O=C(Nc1c(-c2ccccc2)nc2ccccn12)c1ccco1,1.1,-4.7,-12.4,-20.9,93.5*,12.4
CCOC(=O)C1=C(CC)OC(N)=C(C#N)C1c1ccc(OC)c(C)c1OC (centres undefined),/,/,/,37.4,/,/
O=C(O)C1C2C=CC(C2)C1C(=O)NCCc1ccccc1 (centres undefined),-7.5,-8.6,20.8,3.3,-35.9,-20.8
COc1ccc(OC)c(C2C(C(=O)Nc3cccnc3)=C(C)NC3=C2C(=O)CCC3)c1 (centres undefined),17.2,3.1,42.1*,-2.8,-21.1,-42.1
O=C(NCC1COCCO1)C1CCN(S(=O)(=O)c2ccccc2)CC1 (centres undefined),1.6,5.0,-96.5,-13.3,94.3*,96.5*
Cc1ccc(S(=O)(=O)N2CCN(C(=O)c3ccccc3)CC2)cc1,-1.1,1.8,25.2,16.7,-6.2,-25.2
CCCCCc1nc2ccccc2c(=O)n1NC(=O)c1c(O)c2cccc3c2n(c1=O)CCC3,8.1,-20.6,6.7,71.5*,1.6,-6.7
CCSc1nnc(C)c(=O)n1COC(=O)c1ccc(S(=O)(=O)N2CCCC2)cc1,/,/,/,5.3,/,/
SMILES,VCAM1 TNFa inh,HUVEC tox TNFa,NFkB transloc pot,E-sel TNF inh,IL1B cytotox,IL1B NFkB inh
COC(=O)c1c(C(=O)OC)c(-c2cccc(Cl)c2)n2c1CS(=O)C2 (centres undefined),/,/,/,23.4,/,/
COC(=O)CN1C(=O)CSc2ncccc21,-6.1,-22.6,52.0*,/,-13.2,-48.9
Cc1cc(=O)n(CC(C)O)c(O)c1C#N (centres undefined),0.0,-13.5,-98.7,-30.1,88.7*,98.7*
O=C(Cn1cccc1C(=O)c1ccccc1)NCc1ccco1,-9.6,-14.3,14.8,/,-18.5,-14.8
Cc1ccc(C)c(N2CCN(C(=O)CCCN3C(=S)NC(C)(C)CC3C)CC2)c1 (centres undefined),/,/,/,-11.5,/,/
CCOC(=O)c1c(NC(=O)COC)sc2c1CCCC2,19.8,-11.6,-4.4,52.6*,-30.1,4.4
C=CCn1cnc2scc(-c3ccc(C)cc3)c2c1=O,18.2,-19.5,-6.7,14.0,-66.1,6.7

# Bioassay records: PubChem BioAssay, Columbia University Molecular Screening Center
